In all, about 1,300 compounds went through this assay and about 330 (25%) were called active. These entries were drawn from the full list. Results with a measured potency or affinity are listed apart. Values without a mark were called inactive. How the calls were made is not given here.
Test: growth inhibition of MALME3 cells – cell-based, CellTiter-Glo, cherry-picked, orthogonal assay for MITF inhibitor project, dose response (AID 493191)
Conditions: MALME3 melanoma viability, CellTiter-Glo luminescence, 24 h; series mostly up to 35 µM; activity change, negative = inhibition: at the top concentration

Structure (SMILES)	activity change, negative = inhibition [%]
CN(C)c1ccc(-n2cccc2/C=C/[N+](=O)[O-])cc1	-41.8
Cc1cc(Cl)ccc1NC(=O)c1ccc2c(c1)OCO2	13.7
Cc1ccc(OCC(=O)Nc2cccc(C)n2)c(C)c1	5.8
COc1cccc(/C=C/C(=O)c2ccc3c(c2)OCCO3)c1OC	-7.96
CCN1CCN(c2ccc(S(=O)(=O)N3CCOCC3)cc2NC(=O)/C=C/c2ccc([N+](=O)[O-])cc2)CC1	-29
COc1ccc(/C=C/C(=O)NC(=S)N2CCN(c3ccccc3OC)CC2)cc1	-2.42
O=[N+]([O-])c1cc(S(=O)(=O)N2CCCCCC2)ccc1F	-22.2
CN(C)CCNc1ccc2nnn3c4ccc(O)cc4c(=O)c1c23	-23.3
N=C1C(c2nc3ccccc3[nH]2)=C(O)CN1C1CCCCC1	-0.094
COc1ccc(C(=O)NCCSc2ccccc2C)cc1	-4.39
COc1ccc(/C=C2\Sc3ccc(C(=O)NCCN4CCCCCC4)cc3N(C)C2=O)cc1	-30.5
O=C(NCCSc1ccccc1)c1ccccc1F	-4.77
CN(C)CCCNc1nc2sc3c(c2c(=O)n1CCc1ccccc1)CCCCC3	-41.2
CC(C)(C)c1ccc(-c2cn(-c3ccc(Br)cc3)c3[n+]2CCCS3)cc1	-35.8
OCc1ccc(N=Nc2ccccc2)cc1	4.1
CN(C)C1CCN(Cc2cc(COCc3ccccc3)c3cccnc3c2O)C1 (configuration not stated)	-30.3

Structure (SMILES)	activity change, negative = inhibition [%]
Oc1c(CN2CCCC2)cc(COCc2ccccc2)c2cccnc12	-30.5
COc1cccc(CNc2nc3ccccc3n2C)c1O	-9.88
COC(=O)c1c(NC(=O)c2nc3ccccc3s2)sc2c1CC(C)(C)NC2(C)C	-5.34
O=C1c2ccccc2CN1c1ccccc1	-4.28
CC(=O)Nc1ccc2c(c1)ncn2-c1ccccc1	1.87
O=C(NCc1csc(-c2cccs2)n1)C1CCC1	5.23
C/C(=N\NC(=O)C(C)Oc1ccc([N+](=O)[O-])cc1)c1ccccn1 (configuration not stated)	-25.6
CC(=O)N(C1CC(C)C(C#N)(C#N)C1(C#N)C#N)N(C)C (configuration not stated)	45.4
COc1ccccc1N1C(=O)N(C(C)=O)C2C1Nc1ccccc1N2C (configuration not stated)	-21
N#Cc1cnc2sc3ccccc3n2c1=N	-6.66
Cc1c(/C=C/C(=O)c2ccc(Cl)s2)cnn1C	1.68
Cc1c(C=O)c2cc(OCc3ccccc3)ccc2n1C	10.2
N#C/C(=C\C=C\c1ccccc1[N+](=O)[O-])C(=O)NC1CCCCC1	-15.7
N#C/C(=C\C=C\c1ccccc1[N+](=O)[O-])C(=O)NCc1ccccc1	-15.7
Nc1ncnc(Sc2ncccn2)c1[N+](=O)[O-]	14.4
CC(C)C(=O)Nc1ccc2nn(-c3ccc(F)cc3)nc2c1	1.91

Reference: PubChem BioAssay AID493191 (Broad Institute, 2011)
